# RGS7-Gao reg: human RGS7-Galphao interaction regulation. P09471. Multiplexed bead flow cytometry, RGS7-Galphao binding; actives lie on both sides. binding response (% of control), % at 10 µM. 220,000 tested, 0.35% active; in the data active = binding response below about 49% or above about 150%; inconclusive = no clear call, values can overlap the other calls; inactive = in between;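 note: fluorescent Galphao held in activated GDP-AlF4 state binding bead-coupled RGS7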
# Target sequence (P09471 whole entry, looked up): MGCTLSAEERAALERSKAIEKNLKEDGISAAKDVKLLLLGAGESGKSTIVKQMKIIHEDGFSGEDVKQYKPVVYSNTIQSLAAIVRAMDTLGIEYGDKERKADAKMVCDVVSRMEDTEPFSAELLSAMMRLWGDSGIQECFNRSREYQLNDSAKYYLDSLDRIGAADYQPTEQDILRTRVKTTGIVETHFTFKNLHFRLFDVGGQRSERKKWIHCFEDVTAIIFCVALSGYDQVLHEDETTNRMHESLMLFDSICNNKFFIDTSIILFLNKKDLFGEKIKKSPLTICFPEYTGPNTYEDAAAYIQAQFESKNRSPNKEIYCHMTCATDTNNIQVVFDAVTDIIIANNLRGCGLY
# GSH fluor: compound fluoresces at 488/530 nm on GSH beads; 190,000 tested, 0.25% active; AID 1776; fluorescence (KMESF) at 10 µM; GSH beads flow cytometry, compound fluorescence 488/530 nm; hits give high values; in the data active = fluorescence above about 89;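 note: glutathione beads carrying GST-tagged Bcl family fusion proteins plus one bare bead set; values are compound well signal with DMSO vehicle wells as background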
# RGS8-Gao: human RGS8-Galphao interaction regulation; response (percent of control binding), % at 10 µM; P09471; AID 1423; multiplexed bead flow cytometry, RGS8-Galphao binding; actives lie on both sides; 220,000 tested, 0.34% active; in the data active = response below about 60% or above about 140%; inactive = in between;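 note: Galphao activated as the GDP aluminium fluoride complex binding bead-coupled RGS8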
# Avidin fluor: compound fluoresces at 488/530 nm on avidin beads | fluorescence (KMESF) at 10 µM | 220,000 tested, 0.38% active | compound fluorescence 488/530 nm, flow cytometry; hits give high values; in the data active = fluorescence above about 47
# RGS16-Gao HTS: regulators of human RGS16-Galphao interaction; 220,000 tested, 0.38% active; O15492+P09471; binding response (% of control), % at 10 µM; AID 1441; bead-based flow cytometry RGS16-Galphao binding, fluorescence; actives lie on both sides; call rule not given here;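 note: Galphao activated by GDP with aluminum fluoride before binding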
# Target sequence (O15492 whole entry, looked up): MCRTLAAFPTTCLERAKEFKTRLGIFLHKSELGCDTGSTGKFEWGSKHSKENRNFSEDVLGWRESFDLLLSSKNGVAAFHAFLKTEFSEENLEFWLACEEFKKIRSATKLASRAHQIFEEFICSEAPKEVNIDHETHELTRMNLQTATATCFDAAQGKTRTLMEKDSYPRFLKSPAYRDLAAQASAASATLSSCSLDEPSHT
# Target sequence (P09471 whole entry, looked up): as the sequence (P09471 whole entry, looked up) above
# RGS4-Gao reg: human RGS4-Galphao interaction regulation. Multiplexed bead flow cytometry, RGS4-Galphao binding; actives lie on both sides. 220,000 tested, 0.33% active. P09471. binding response (% of control), % at 10 µM; in the data active = binding response below about 49% or above about 150%; inactive = in between;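 note: fluorescent Galphao activated with aluminum fluoride binding bead-coupled RGS4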
# An asterisk follows results filed as active; ? = inconclusive; . = not tested or not shown; ! = not active in a repeat; [ ] = dose if it differs, or a comment. Shown are actives, neighbours in structure and some others; about 1.2% of the full set was active somewhere.
SMILES,RGS7-Gao reg,GSH fluor,RGS8-Gao,Avidin fluor,RGS16-Gao HTS,RGS4-Gao reg
O=C1NC(=Nc2ccccc2)CS1,?,.,97.6,7,98.0,97.6
CN1C(=O)NC(c2cccc(O)c2)C(C(=O)c2cccs2)C1(O)C(F)(F)F (centres undefined),103.2,19,100.7,28,99.8,99.8
O=C(CN1CCN(c2ccccn2)CC1)Nc1ccc(Oc2ccccc2)cc1,97.9,18,104.1,13,106.6,103.9
CCOC(=O)COc1c(Br)cc(/C=C2\SC(=O)N(CC(=O)N3CCCC3)C2=O)cc1OC,122.3,44,101.0,80*,103.1,103.2
COCCCNC(=O)CSC1=Nc2ccccc2C2=NC(c3ccccc3)C(=O)N12 (centres undefined),122.0,12,102.9,69*,107.9,101.3
CCCCc1nnc(NC(=O)COc2ccc3c(C)cc(=O)oc3c2)s1,?,.,97.6,7,98.7,101.8
COc1cc(NC(=S)NC(=O)c2ccc(C(C)(C)C)cc2)ccc1NC(=O)c1cccs1,89.3,20,96.2,7,86.2,92.4
O=C(CCCN1C(=O)c2ccccc2C1=O)NC1=NCCS1,98.0,259*,103.7,8,95.6,100.2
OC(COc1ccc(-c2ccccc2)cc1)CN1CCOCC1 (centres undefined),104.3,28,100.7,13,102.3,104.1
O=C(Cn1cc(C(F)(F)F)ccc1=O)Nc1cccc(S(=O)(=O)N2CCOCC2)c1,135.8,11,101.2,96*,99.3,105.7
COc1ccccc1NCCC(=O)OCC(=O)NCc1ccco1,90.0,9,102.6,5,107.2,96.2
CCOc1cc(/C=N/O)ccc1OCc1ccc([N+](=O)[O-])cc1,101.0,11,99.2,15,97.9,101.1
Cc1cc(C)c[n+](-c2nc3ccccc3nc2C(=C=[N-])C#N)c1,100.5,238*!,95.0,24,86.6,83.4
O=[N+]([O-])c1ccc(Sc2nnnn2-c2ccccc2)nc1,96.7,21,97.7,6,97.2,96.7
CC(=O)Nc1ccc(C2(O)COc3ccccc3O2)cc1 (centres undefined),101.9,262*,100.4,9,107.2,103.3
N#Cc1ccccc1Sc1ccccc1N,13.8*,25,12.5*,-2,0.4*,20.1*
COc1ccc(CCNC(=O)/C=C/c2ccc(C)cc2)cc1OC,101.2,22,103.4,12,102.7,102.6
CC(NC(=O)OC(C)(C)C)C(=O)NC(CCC(=O)OCc1ccccc1)C(N)=O (centres undefined),103.4,12,103.6,8,98.0,98.3
O=C(COC(=O)CNC(=O)c1ccco1)NCc1ccc(F)cc1,100,14,103,12,103,104
CCC(C)n1c(=S)[nH]c2ccccc2c1=O (centres undefined),?,13,98.6,8,101.8,96.4
Cc1ccc(S(=O)(=O)Nc2ccccc2C=Nc2cccc(C)c2C)cc1,93.2,11,100.1,6,105.6,93.2
COc1ccc(CCNC(=O)/C=C/c2cc(OC)c(OC)c(OC)c2)cc1OC,?,15,97.0,73*,98.7,119.3
C/C(CC(=O)Nc1cc(Cl)ccc1C)=N\NC(N)=O,?,.,101.8,6,98.5,99.1
Cc1cc(C)n2ncc(C(=O)NCc3ccccc3)c2n1,98.7,264*,102.1,7,105.3,99.5
Cc1ccc(/C=C2\CCC3=C2OC(N)=C(C#N)C3c2ccc(C)cc2)cc1 (centres undefined),116.9,40,104.6,66*,118.1,116.6
SMILES,RGS7-Gao reg,GSH fluor,RGS8-Gao,Avidin fluor,RGS16-Gao HTS,RGS4-Gao reg
CCOC(=O)c1c(C)[nH]c(C)c1C(=O)CSc1nc2ccccc2c(=O)n1-c1ccc(CC)cc1,99.2,9,102.6,4,108.3,99.5
c1ccc(-c2onc3c2CCCC3)cc1,109.6,242*,108.2,8,96.7,100.5
COc1ccc(CNC(=O)c2cnn3c(C(F)F)cc(C)nc23)cc1,131.7,11,94.8,94*,87.5,103.3
COc1cccc(CSc2nnc(C(F)(F)F)n2Cc2ccc(F)cc2)c1,11.7*,27,11.8*,-2,0.4*,19.6*
O=C(Cn1nnc2ccccc21)N1CCCCC1,106.4,13,107.7,12,127.7,104.6
CCOC(=O)C1CCCN(C(=O)c2cc(Nc3ccc(OC)cc3)nc3ccccc23)C1 (centres undefined),116.3,16,100.9,51*,106.4,108.2
O=C(CN(Cc1ccccc1)S(=O)(=O)c1ccccc1)N1CCOCC1,100.5,11,100.7,8,97.8,100.5
CC12c3ccccc3C(c3ccccc31)C1C(=O)N(c3cccnc3)C(=O)C12 (centres undefined),102.5,16,102.6,16,102.3,103.8
COc1cc(SC)ccc1C(=O)N(Cc1ccccc1)c1ccccn1,?,.,92.4,51*,92.9,107.5
COC(=O)C1=C(C)OC(N)=C(C#N)C1c1cc(C)sc1C (centres undefined),111.6,273*,107.7,7,102.7,104.3
CCCOc1ccc(C2CC(=O)NC2=O)cc1 (centres undefined),105.6,15,102.8,11,106.6,104.6
COc1ccc(OC)c(C2C=C(c3ccc(C)c(C)c3)Nc3nnnn32)c1 (centres undefined),112.3,53,101.7,51*,102.1,106.4
CCOc1ccc(Cl)cc1S(=O)(=O)n1cnc2ccccc21,99.0,14,94.6,14,94.3,96.7
COc1ccc(-c2cc3ccccc3oc2=O)cc1NC(=O)c1ccc(Br)o1,123.3,30,106.4,47*,148.6,148.4
O=c1cc(CN2CCN(c3ccccc3)CC2)c2c(ccc3ccccc32)o1,108.1,14,97.5,55*,95.5,100.1
CCOc1ccc(C(=O)/C=C/c2ccc(SC)cc2)cc1,100.3,22,99.7,33,104.3,100.2
CC(C)CC(NC(=O)C(CC(C)C)NC(=O)C(Cc1ccc(OCc2ccccc2)cc1)NC(=O)OC(C)(C)C)C(N)=O (centres undefined),101.4,8,99.1,8,99.6,95.7
CCc1ccc(N2CC(C(=O)Nc3ccc(C)c(S(=O)(=O)N4CCOCC4)c3)CC2=O)cc1 (centres undefined),151.8*[activator],34,145.4*[activator],5,167.8,180.6*[activator]
CCOc1ccc2nc(NCCNC(=O)C(C)C)c(C)cc2c1,111.0,24,99.0,61*,105.0,103.4
c1ccc(CCn2nnnc2C(c2cccnc2)N2CCN(c3ccccc3)CC2)cc1 (centres undefined),84.9,7,88.1,10,80.1,77.4
Cc1onc(-c2ccccc2Cl)c1C(=O)NCc1cccs1,101.8,22,102.7,17,103.0,101.3
NC(=O)c1nnsc1Sc1c(C(N)=O)nnn1-c1cccc(N)c1,?,14,101.2,8,99.8,100.7

# High-throughput results (PubChem)
